Our source for the outcome values is PubChem BioAssay AID588849 (Broad Institute, 2011).

SMILES strings stand for the structures. Potency and affinity values are given separately. Calls of active or inactive are those of the source. Where a call stands in place of a potency, no number is given. No rule for the calls is given here.

The target in the assay is CAAX prenyl protease 2 (Homo sapiens) (UniProt Q9Y256). As to the kind of experiment: human Rce1 protease inhibitors, dose response, biochemical, yeast membranes, quenched-peptide fluorescence, cherry-pick (AID 588849). To be noted: yeast membrane fractions expressing human Rce1, quenched-peptide fluorescence, 4 h; series mostly up to 10 µM.
Chain of CAAX prenyl protease 2 (Homo sapiens) (Q9Y256 whole entry, looked up): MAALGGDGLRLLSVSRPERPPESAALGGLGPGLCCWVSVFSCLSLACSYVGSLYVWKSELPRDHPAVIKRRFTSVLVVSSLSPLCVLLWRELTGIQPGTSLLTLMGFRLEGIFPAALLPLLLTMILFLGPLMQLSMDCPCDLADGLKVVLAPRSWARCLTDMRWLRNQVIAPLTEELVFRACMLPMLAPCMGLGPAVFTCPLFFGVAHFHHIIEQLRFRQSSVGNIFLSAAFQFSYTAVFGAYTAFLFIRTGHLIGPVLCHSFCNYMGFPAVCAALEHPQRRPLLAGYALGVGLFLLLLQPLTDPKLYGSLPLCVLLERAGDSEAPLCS
Turning to `COc1ccc(-c2cn3ccccc3n2)cc1[N+](=O)[O-]`, the result was inactive.

On to `COc1ccc(C(C(=O)NC2CCCCC2)N(C(=O)c2snc(C(N)=O)c2N)c2ccc(OC)cc2OC)cc1` (stereo not drawn), for which the result was inactive. For `O=C(COC(=O)c1ccccc1Cc1ccccc1)NC1CCS(=O)(=O)C1` (stereo not drawn), the molecule was called inactive. With `Cc1ccccc1OC(C)C(=O)N1CCC(Cc2ccccc2)CC1` (stereo not drawn), the result was inactive. As for `COc1ccccc1CC(=O)Nc1ccc2c(C)cc(=O)oc2c1`, the molecule was classed as inactive.

Regarding `COc1cccc(C2CC(c3cccs3)=NN2C(=O)CSc2nc3c(cnn3-c3ccc(F)cc3)c(=O)[nH]2)c1OC` (stereo not drawn), the result was inactive.

Take `COc1cc(-c2nc3ccccn3c2/N=C/c2cc(OC)c(OC)c(OC)c2)ccc1O`: the molecule was classed as inactive. `Cc1cc(NC(=O)c2oc3ccccc3c2C)ccc1-n1cnnn1`: the result was inactive.

Regarding `O=C1OCCN1C(=O)[C@H]1[C@H](c2ccc(F)cc2)C(c2ccc(F)cc2)=NN1c1ccc(Br)cc1`, the call was inactive. Turning to `COc1ccc(C2CC(c3ccc4ccccc4c3)=NN2C(=O)CNC2CCCCC2)cc1` (stereo not drawn), the molecule was called inactive. Consider `CCOc1ccc(-n2c(SCc3ccc([N+](=O)[O-])cc3)nnc2-c2ccc(OC)cc2)cc1`, for which the result was inactive.

Regarding `COC(C[C@H](O)C[C@H](O)[C@@H](C)OCc1ccccc1)OC`, the call was inactive. Turning to `Cc1cc(C)cc(N2CC(O)=C(c3nc4ccccc4c(=O)[nH]3)C2=N)c1`, the molecule was classed as inactive. Regarding `c1ccc(Nc2cccc(Nc3ccccc3)n2)cc1`, the molecule was called inactive. On to `COc1cccc2c(=O)c(C(=O)O)c[nH]c12`, for which the result was inactive. As for `O=C(NCCc1cccnc1)c1cc(COc2ccc(F)cc2Cl)on1`, the result was inactive. Consider `CCOc1cccc(-c2c(C(=O)N/N=C/c3c(F)cccc3Cl)nnn2-c2nonc2N)c1`, for which the outcome was inactive. `CSC[C@H](NC(=O)COc1cc2c(c3oc(=O)cc(C)c13)CCC(C)(C)O2)C(=O)O`: the molecule was called inactive. To `COc1cccc(CNc2nc3nc(C)cc(C)n3n2)c1` belongs “inactive”. Turning to `COc1c2ccoc2nc2c(OC)cccc12`, the outcome was inactive. `Cc1cc(OCC(=O)N2CCC(C(=O)O)CC2)c2c(C)cc(=O)oc2c1`: the call was inactive. Turning to `COc1ccc(OC)c(/C=N/c2c(-c3ccc(O)c(OC)c3)nc3ccccn23)c1`, the call was inactive.

For `COc1ccc(NS(=O)(=O)c2c(C)cc(C)cc2C)cc1`, the call was inactive. In the case of `CCOC(=O)c1nnn2c1nc(N1CCOCC1)c1ccccc12`, the molecule was called inactive.

As for `CCOC(=O)c1cc2c(=O)n3cccc(C)c3nc2n(CC(C)C)c1=NC(=O)c1ccco1`, the outcome was inactive. Consider `O=C(CN(C1CCCCC1)C1CCCCC1)N1CCc2ccccc2C1`, for which the molecule was called inactive. For the molecule `COC(=O)c1cnn2c3c(c(C)nc12)CCCC3`, the molecule was classed as inactive. Regarding `c1cnn(Cc2cnc(N3CCOCC3)s2)c1`, the result was inactive. Turning to `COc1ccc(-c2ccc3oc(-c4ccc(OC)cc4)c(-c4ccc(OC)cc4)c3c2)cc1`, the molecule was called inactive. Turning to `CCOC(=O)C[n+]1ccc2c([nH]c3ccccc32)c1C`, the molecule was called inactive. The same measure for `O=C(CN1C(=O)/C(=C\c2cccc(Br)c2)Oc2ccccc21)NCC1CCCO1` (stereo not drawn): “inactive”; for `COc1ccc(C(=O)/C=C/c2ccc(OC)cc2OC)c(O)c1`: “inactive”; for `CCC(C)(C)c1ccc(OCCCC[n+]2cccc(C)c2C)c(C(C)(C)CC)c1`: “inactive”.

In the case of `Cc1ccc(S(=O)(=O)c2cn(C)c3cc(N4CCOCC4)c(F)cc3c2=O)cc1`, the molecule was called inactive. `CCCCCCSc1cc(-c2nc3cc(C)ccn3c2NCCCC)ccc1OC`: the result was inactive. `CC(C)c1c(C(=O)N/N=C/c2c[nH]c3ccccc23)nnn1-c1nonc1N`: the result was inactive. For `COc1ccc(-n2nc(C(=O)NCC(=O)N3CCC(C)CC3)c3ccccc3c2=O)cc1`, the molecule was classed as inactive.

For the molecule `C=C(C)C1(O)OC(=O)C=C1OC` (stereo not drawn), the call was inactive.
